Results with a measured potency or affinity are listed apart. A number with no mark means an inactive call.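 Rule for the calls: active = fitted half-maximal concentration for loss of cell signal no higher than twice the top valid tested concentration; inconclusive = flat curve at 30 to 70% inhibition, or poor fit; inactive = flat within 30%, signal rise, or potency above limit.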

This experiment in a line: cytotoxicity toward MDA-MB-231 breast cancer cells – cell-based, CellTiter-Glo luminescence, cherry-pick, cytotoxicity control for RAD54 inhibitor project, dose response (AID 651692).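 Note: 0% = median of sample compound wells and -100% = staurosporine control wells; more negative values mean stronger loss of viable cell signal.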 The settings on record: MDA-MB-231 viability, 24 h; series mostly up to 26 µM; activity change, negative = growth inhibition: at the top concentration.
For `COc1cc(NC(=O)c2cccnc2Sc2ccc(C)c(C)c2)cc(OC)c1OC`, the “activity change, negative = growth inhibition” value was 8.68%.

Consider `CCN(CC)CCCNC(=O)c1cc2c(-c3ccc(Cl)cc3)nn(C)c2s1`, for which the “activity change, negative = growth inhibition” value is -1.26%.

On to `CN(C)CCSc1nc(N)c2c3c(sc2n1)CN(C)CC3`, for which the “activity change, negative = growth inhibition” value is 1.23%.

On to `COc1ccc(-c2cc3nc(NCCN4CCCC4)n(C)c(=O)c3s2)cc1OC`, for which the “activity change, negative = growth inhibition” value was 4.91%.

In the case of `CCN(CC)CCNC(=O)c1cc2cc3ccc(OC)cc3nc2o1`, the “activity change, negative = growth inhibition” value was 4.55%.

On to `COc1ccc2cc3cc(C(=O)NCCCN4CCC(C)CC4)oc3nc2c1`, for which the “activity change, negative = growth inhibition” value was 10.5%.

With `Cc1cccn2c(=O)c3cc(C(=O)NCCc4ccccc4)c(=N)n(CCCn4ccnc4)c3nc12`, the “activity change, negative = growth inhibition” value was -4.6%.

For the compound `CN(C)CCN(C(=O)c1ccc2c(c1)OCCO2)c1nc2c(Cl)cccc2s1`, the “activity change, negative = growth inhibition” value was 3.6%.

In the case of `O=C(Nc1ccc(C2=NCCN2)cc1)c1ccc(C(=O)Nc2ccc(C3=NCCN3)cc2)c(Cl)c1`, the “activity change, negative = growth inhibition” value was 12.8%.

As to `CN1CCC[C@H]1CCNc1ccc2c(=O)c3ccccc3n(C)c2c1`, the “activity change, negative = growth inhibition” value was 3.73%.

Consider `Cc1ccc(-c2nc(C(=O)NCCCN(C)C)cc3c2[nH]c2ccccc23)cc1`, for which the “activity change, negative = growth inhibition” value is -18.9%.

As to `O=C(CN1CCCC1)Nc1ccc(-c2nc3cc(NC(=O)CN4CCCC4)ccc3o2)cc1`, the “activity change, negative = growth inhibition” value is -7.28%.

In the case of `CCN(CC)CCN(C(=O)C1=COCCO1)c1nc2c(OC)ccc(OC)c2s1`, the “activity change, negative = growth inhibition” value is 6.87%.

With `CCn1c(=N)c(C(=O)NCCCOC)cc2c(=O)n3cccc(C)c3nc21`, the “activity change, negative = growth inhibition” value is 5.29%.

Take `CCN(CC)CCCNC(=O)c1ccc2c3n(nc2c1)-c1ccc(Cl)cc1CO3`: the “activity change, negative = growth inhibition” value is 9.21%.

Consider `Cc1ccnc(Nc2nc(-c3sc(C)nc3C)cs2)c1`, for which the “activity change, negative = growth inhibition” value is 0.852%.

On to `O=C(CS(=O)(=O)c1ccccc1)Nc1ccc(Br)cn1`, for which the “activity change, negative = growth inhibition” value is 8.12%.

Consider `CCOCCCNC(=S)Nc1ccc2nc(N3CCCC3)cc(C)c2c1`, for which the “activity change, negative = growth inhibition” value was -4.85%.

As for `CN(C)CCNC(=O)c1cccc(-c2cnc3c(NC=O)cc(-c4ccccc4F)cn23)c1`, the “activity change, negative = growth inhibition” value was -5.66%.

Turning to `Cc1cccn2c(=O)c3cc(C(=O)NCc4ccccc4)c(=N)n(CCCN4CCOCC4)c3nc12`, the “activity change, negative = growth inhibition” value was 0.872%.

As for `COc1cc(OC)c2nc(C)c3c(c2c1)N(c1ccc(O)cc1)CC3`, the “activity change, negative = growth inhibition” value is 6.2%.

With `CN(C)C(CNC(=O)CCCN1C(=O)c2cccc3cccc(c23)C1=O)c1ccccc1` (centres undefined), the “activity change, negative = growth inhibition” value is 13.8%.

As for `CCNCCNC(=O)c1c(O)c2cccc3c2n(c1=O)CCC3`, the “activity change, negative = growth inhibition” value was 1.14%.

Take `COc1ccc(Nc2c3ccccc3nc3ccccc23)cc1`: the “activity change, negative = growth inhibition” value was -8.98%.

On to `Cc1cc(C)n(-c2nc(NCCN(C)C)c3c4c(sc3n2)COC(C)(C)C4)n1`, for which the “activity change, negative = growth inhibition” value was -9%.

Take `COc1cccc2c1-c1c(O)cccc1C2=O`: the “activity change, negative = growth inhibition” value is 2.79%.

As to `O=C(Nc1ccc2c(c1)OCO2)c1cc(-c2ccncc2)nc2ccccc12`, the “activity change, negative = growth inhibition” value is -13.1%.

Take `COc1cc2nc(Nc3ccc(F)cc3)nc(N)c2cc1OC`: the “activity change, negative = growth inhibition” value is 14.2%.

Regarding `CC1CCCCN1CCNC(=O)c1cc2c(=O)n(C)c3ccccc3c2n1C` (centres undefined), the “activity change, negative = growth inhibition” value is -12.9%.

`COc1ccc(-c2cc(NC=O)c3ncc(-c4cccc(C(=O)NCCN(C)C)c4)n3c2)cc1`: the “activity change, negative = growth inhibition” value is -4.06%.

As for `CCCN(CCC)CCCNC(=S)Nc1ccc2nc(N3CCN(C)CC3)cc(C)c2c1`, the “activity change, negative = growth inhibition” value was 0.795%.

As to `Cc1ccc2nc3c(c(N)c2c1)CCN3C`, the “activity change, negative = growth inhibition” value was 4.96%.

As for `CCN(CC)CCNC(=S)Nc1ccc2nc(N3CCN(C)CC3)cc(C)c2c1`, the “activity change, negative = growth inhibition” value was -1.16%.

On to `COc1ccccc1Nc1c2ccccc2nc2ccccc12`, for which the “activity change, negative = growth inhibition” value was -3.7%.

For the compound `COc1cccc2sc3ccc(NCCC4CCCN4C)cc3c(=O)c12` (centres undefined), the “activity change, negative = growth inhibition” value is -11.6%.

For `CCOC(=O)c1cnc2ccc(OCC)cc2c1NCCCN1CCOCC1`, the “activity change, negative = growth inhibition” value was 9.33%.

On to `CN(C)CCNC(=O)c1cccc(-c2cnc3c(NC=O)cc(-c4cccs4)cn23)c1`, for which the “activity change, negative = growth inhibition” value is 5.06%.

Take `Cn1c2ccc(F)cc2c2ncn(CCCN(CCO)CCO)c(=O)c21`: the “activity change, negative = growth inhibition” value is 1.71%.

Turning to `CCOC(=O)Nc1c2ccccc2nc2ccccc12`, the “activity change, negative = growth inhibition” value is 7.91%.

(Values after PubChem BioAssay AID651692 (Broad Institute, 2012).)
